Bioassay records deposited in PubChem by Center for Chemical Genomics, University of Michigan.
Dicer processing: blocks human Dicer maturation of pre-miR-21; Q9UPY3; cat-ELCCA pre-miR-21 Dicer processing, chemiluminescence; active compounds read high; z-score at 25 µM; 6% of 47,000 active; AID 1347074; in the data active = z-score above about 3, passing the limit was not always enough;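 note: higher signal means more uncleaved substrate so more Dicer inhibition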
Hits are given with their value; i = inactive. This is one part of a sample in which hits are shown more often than they occur.

SMILES	Dicer processing
O=C(O)c1ccc(S(=O)(=O)Nc2ccc3oc4c(c3c2)C(=O)CCC4)cc1	i
CC(=O)Oc1ccc(CC2SC(=O)NC2=O)cc1 (configuration not stated)	i
N#C/C(=C\Nc1cc(C(F)(F)F)cc(C(F)(F)F)c1)S(=O)(=O)c1cccs1	i
O=C(Oc1ccc2oc(=O)sc2c1)c1ccccc1Cl	7.15
N#Cc1ccc(-c2nc3ccccc3c(=O)[nH]2)cc1	i
COC(=O)CSc1cc(C)nc(NC(C)=O)n1	i
CCOC(=O)c1cnc(Nc2nc(C(C)(C)C)cs2)nc1C	i
O=C(Nc1nnc(CCS(=O)(=O)c2ccc(Br)cc2)s1)c1ccc(Cl)cc1	i
Clc1ccc(OCc2nc3ccccc3s2)cc1	i
O=c1oc2c(Cl)cc(NS(=O)(=O)c3ccc(F)cc3)cc2s1	9.74
O=C(c1cc2n(n1)C(C(F)(F)F)CC(c1ccccc1)N2)N1CCOCC1 (configuration not stated)	3.6
CC1=C(C(=O)OCCOC(C)C)C(c2coc3ccc(C)cc3c2=O)C2=C(CCCC2=O)N1 (configuration not stated)	7.2
N#Cc1cn(Cc2cccc(Cl)c2)c(=O)[nH]c1=O	i
O=c1c(-n2nnc3ccccc32)c2oc3ccccc3nc-2c2ccccc12	i
COc1ccc(/C(O)=C2\C(=O)C(=O)N(CCCn3ccnc3)C2c2ccc(F)cc2)cc1 (configuration not stated)	i
CCCC1C2C(=O)N(c3ccccc3)C(=O)C2ON1c1ccc(Cl)c(Cl)c1 (configuration not stated)	7.2
COc1ccc(-c2nc3n(n2)C(c2ccc(OC)c(OC)c2)C2=C(CCCC2=O)N3)cc1OC (configuration not stated)	i
O=C1C(=O)N(CCCn2ccnc2)C(c2cccc(Br)c2)/C1=C(\O)c1ccc(F)cc1 (configuration not stated)	i
CCOC(=O)Cc1cc(C)[nH]c1C(=O)OCC	i
CC(C)(O)C#Cc1ccc(/C=N/O)cc1	i
COc1ccc(OCCCC(=O)Nc2nc3ccc(S(C)(=O)=O)cc3s2)cc1	i
COC(=O)/C=C1\SC(Cc2ccc(Cl)cc2)=NC1=O	i
CCOC(=O)Cn1cc(C(=O)C2CC2)c2ccccc21	i
CN1c2ccccc2C(=O)/C(=C/N=S(C)(C)=O)S1(=O)=O	i
CN(C)CCCNc1cccc(Cl)c1C#N	i
SMILES	Dicer processing
CCn1c(C(O)c2ccc(N(C)C)cc2)nc2ccccc21 (configuration not stated)	i
CCc1cc2c(=O)c(-c3ccc4ccccc4n3)coc2cc1OC	i
O=C(CN1CCN(CCCc2c[nH]c3ccc(F)cc23)CC1)c1ccc(F)cc1	i
O=C(Nc1c(C(=O)c2ccc(Br)cc2)oc2ccccc12)c1ccco1	i
CC(C)(C)c1ccc(N2C(=O)CC(c3ccccc3)C2=O)cc1 (configuration not stated)	5.3
COc1ccc(-c2cc(C(F)(F)F)n3ncnc3n2)cc1	i
COc1ccc(Oc2coc3cc(OC(=O)c4ccc(Br)cc4)ccc3c2=O)cc1	5.4
COc1ccc(-c2c(C#N)c(N)nc3c2CCCCC3)cc1OC	i
CCN1C(=O)c2cccc3c(S(=O)(=O)Nc4cc(C)on4)ccc1c23	i
O=C(C1COc2ccccc2O1)N1CCNCC1 (configuration not stated)	i
CC1=CC(C)(C)Nc2ccc(OC(=O)c3ccccc3Br)cc21	4
CC1=C(C(=O)OCCc2ccccc2)C(c2ccc(C)o2)C2=C(CC(c3cccs3)CC2=O)N1 (configuration not stated)	i
O=[N+]([O-])c1ccc(-n2ccc(C(F)(F)F)n2)cc1	i
CC(C)c1nnc(NC(=O)Nc2ccccc2)s1	i
COc1ccc(C2C(C(=O)OC(C)C)=C(C)NC3=C2C(=O)CCC3)cc1 (configuration not stated)	i
O=C(/C=C/Sc1cc(Cl)ccc1Cl)c1ccc(F)cc1	i
O=[N+]([O-])C1=Cc2ccccc2OC1c1ccccc1Cl (configuration not stated)	i
Cc1cc(N)n2ncc(-c3ccccc3)c2n1	i
CCOC(=O)C(NCCOC)(NC(=O)c1ccccc1Cl)C(F)(F)F (configuration not stated)	4.6
O=C1CSc2ccc(C(F)(F)F)cc2N1	i
COc1ccc(C(=O)Oc2ccc3c(=O)c(Oc4ccccc4Br)coc3c2)cc1OC	3.1
CCCS(=O)(=O)c1c(S(=O)(=O)CCC)c2ccccn2c1C(=O)OC	i
COC(=O)Cn1nnc(N2CCOCC2)n1	i
CCOC(=O)Cn1c(C)nc2ccccc21	4.7
Cc1nccc(-c2cccc(S(=O)(=O)NCc3c(-c4ccccc4)noc3C)c2)n1	i
SMILES	Dicer processing
O=C(CSCc1ccco1)Nc1c(F)c(F)c(F)c(F)c1F	i
CS(=O)c1sc(Cl)c2c1C(=O)CCC2 (configuration not stated)	i
COc1ccc(CCNC(=O)Cc2cc(OC)c(OC)cc2CO)cc1OC	i
Cc1csc2c(N3CCSCC3)ncnc12	i
COc1ccc(Nc2nc(-c3ccncc3)cs2)cc1	i
CCCCn1c(=O)oc2ccc(C)cc21	3.6
CCOC(=O)c1nnn(-c2ccc(F)c(Cl)c2)c1NC(=O)c1cccs1	i
O=C1c2oc3ccccc3c(=O)c2C(c2cccc(Oc3ccccc3)c2)N1c1ccccn1 (configuration not stated)	4.26
O=C1CC(c2ccccc2F)Cc2nc(N3CCN(c4ccccn4)CC3)ncc21 (configuration not stated)	i
CCO/N=C(/N)c1[nH]ncc1Br	i
